Results published in the supplement of paper PMC12350171.
Counter-ions that a name gives are not always drawn.

Columns and labels:
Settings in all cases: 20 µM
[1] = system: Haemophilus parainfluenzae; experiment: growth AUC normalised to DMSO control (fraction of control); higher = less growth inhibition, active = hit call of the paper
Procedure, shortened: (§1)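 Hemin and NAD were added to the medium for Haemophilus parainfluenzae. All pathogens, after two anaerobic passages, were inoculated at a starting OD578 of 0.01 into pre-reduced mGAM plates with 20 μM compound and 1% DMSO under breathable seals, and OD578 was read hourly for 24 h in three biological replicates. AUC of each growth curve was obtained with the trapezoidal rule up to the exponential-to-stationary transition and normalised to DMSO controls from the same plate.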

[2] = system: Salmonella enterica typhimurium; experiment: as above
Procedure, shortened: as §1

Shigella flexneri = experiment: as above
Procedure, shortened: as §1

Vibrio cholerae = experiment: as above
Procedure, shortened: as §1

[3] = system: Yersinia pseudotuberculosis; experiment: as above
Procedure, shortened: as §1

P. vulgatus RND KO = experiment: growth AUC normalised to DMSO control (median) (fraction of control); higher = less growth inhibition, active = hit call of the paper
Procedure, shortened: (§2)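 Anaerobic growth was tracked hourly at OD578 for 24 h in 96-well plates of mGAM seeded at OD578 0.01 with each approved-drug library compound at 20 μM and 1% DMSO. Strains had first been passaged twice overnight without oxygen. Three biological replicates were run. The reported median is the area under the curve, calculated by the trapezoidal rule on curves truncated at entry into stationary phase and normalised to vehicle wells on the same plate.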

P. vulgatus WT = experiment: as above
Procedure, shortened: as §2

[4] = system: S. enterica typhimurium WT; experiment: as above
Procedure, shortened: as §2

[5] = system: S. enterica typhimurium tolC KO; experiment: as above
Procedure, shortened: as §2

Measured: growth AUC normalised to DMSO control
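Wherever growth AUC normalised to DMSO control (median) is given: active when median AUC fell below 0.1.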

CN1[C@@H]2CC[C@H]1C[C@@H](OC1c3ccccc3CCc3ccccc31)C2 [Deptropine citrate]
inactive: [1] 0.95 | [2] 0.993 | Shigella flexneri 0.971 | Vibrio cholerae 0.926 | [3] 0.965 | P. vulgatus RND KO 0.941 | P. vulgatus WT 0.945 | [4] 0.994 | [5] 0.942

CN1C[C@H](CNC(=O)OCc2ccccc2)C[C@@H]2c3cccc4c3c(cn4C)C[C@H]21 [Metergoline]
inactive: [1] 0.925 | [2] 0.979 | Shigella flexneri 0.973 | Vibrio cholerae 0.893 | [3] 0.993 | P. vulgatus RND KO 0.886 | P. vulgatus WT 0.885 | [4] 0.992 | [5] 0.895

O=P1(N(CCCl)CCCl)NCCCO1 (configuration not stated) [Cyclophosphamide]
inactive: [1] 1.04 | [2] 1.02 | Shigella flexneri 1.01 | Vibrio cholerae 1.04 | [3] 1.01 | P. vulgatus RND KO 0.998 | P. vulgatus WT 1 | [4] 1.01 | [5] 0.997

C[C@@H]1CC[C@H]2[C@@H](C)C(=O)O[C@@H]3O[C@@]4(C)CC[C@@H]1[C@]32OO4 [Artemisinin]
inactive: [1] 0.986 | [2] 0.988 | Shigella flexneri 1.01 | Vibrio cholerae 0.987 | [3] 0.957 | P. vulgatus RND KO 1.02 | P. vulgatus WT 1.04 | [4] 0.996 | [5] 0.998

CC(O)(CS(=O)(=O)c1ccc(F)cc1)C(=O)Nc1ccc(C#N)c(C(F)(F)F)c1 (configuration not stated) [Bicalutamide]
inactive: [1] 1.12 | [2] 1.05 | Shigella flexneri 1.08 | Vibrio cholerae 1.1 | [3] 1.01 | P. vulgatus RND KO 0.982 | P. vulgatus WT 0.988 | [4] 1.01 | [5] 0.954

CCCC[N+]1(C)[C@@H]2C[C@@H](OC(=O)[C@H](CO)c3ccccc3)C[C@H]1[C@@H]1O[C@@H]12 (some centres not stated) [N-Butylscopolammonium bromide]
inactive: [1] 1 | [2] 1 | Shigella flexneri 0.993 | Vibrio cholerae 1.01 | [3] 1.02 | P. vulgatus RND KO 1 | P. vulgatus WT 1 | [4] 1 | [5] 0.995

NCCCNCCSP(=O)(O)O [Amifostine]
inactive: [1] 1.02 | [2] 1.02 | Shigella flexneri 0.99 | Vibrio cholerae 1.01 | [3] 0.992 | P. vulgatus RND KO 1.02 | P. vulgatus WT 1.07 | [4] 1.02 | [5] 1.01

CNC(C)(C)Cc1ccccc1 [Mephentermine hemisulfate]
inactive: [1] 1.09 | [2] 1.03 | Shigella flexneri 1.03 | Vibrio cholerae 1.06 | [3] 0.977 | P. vulgatus RND KO 1.03 | P. vulgatus WT 1.08 | [4] 1 | [5] 0.994

CC(=O)NC1CCSC1=O (configuration not stated) [Citiolone]
inactive: [1] 1.03 | [2] 1.01 | Shigella flexneri 1 | Vibrio cholerae 1.03 | [3] 0.985 | P. vulgatus RND KO 1.03 | P. vulgatus WT 1.04 | [4] 1 | [5] 1.01

NCC(O)c1ccc(O)cc1 (configuration not stated) [Octopamine hydrochloride]
inactive: [1] 1.03 | [2] 1 | Shigella flexneri 0.999 | Vibrio cholerae 1.01 | [3] 1.02 | P. vulgatus RND KO 1.02 | P. vulgatus WT 1.03 | [4] 1 | [5] 1.03

CC(=O)O[C@H]1CC[C@@]2(C)C(=CC[C@@H]3[C@@H]2CC[C@]2(C)C(=O)CC[C@@H]32)C1 [Dehydroisoandosterone 3-acetate]
inactive: [1] 0.989 | [2] 0.995 | Shigella flexneri 0.966 | Vibrio cholerae 0.988 | [3] 1 | P. vulgatus RND KO 0.976 | P. vulgatus WT 0.952 | [4] 0.991 | [5] 0.903

CC1C=CC=CCCC=CC=CC=CC=CC(OC2OC(C)C(O)C(N)C2O)CC2OC(O)(CC(O)C(O)CCC(O)CC(O)CC(O)CC(=O)OC(C)C(C)C1O)CC(O)C2C(=O)O (configuration not stated) [Nystatine]
inactive: [1] 0.988 | [2] 0.992 | Shigella flexneri 0.959 | Vibrio cholerae 0.994 | [3] 0.989 | P. vulgatus RND KO 0.988 | P. vulgatus WT 0.996 | [4] 0.997 | [5] 1

NCC(CC(=O)O)c1ccc(Cl)cc1 (configuration not stated) [Baclofen]
inactive: [1] 1.04 | [2] 1.01 | Shigella flexneri 1.01 | Vibrio cholerae 1.01 | [3] 0.992 | P. vulgatus RND KO 1.02 | P. vulgatus WT 1.07 | [4] 1.02 | [5] 0.999
